# Data: the supplement of paper PMC9948646
# Test system: gramicidin D channels in DC22:1PC lipid vesicles (bilayer-modifying potency)
# Assay: initial Tl+ fluorescence quench rate relative to no-drug control (NormRate, gramicidin monomer-dimer shift) (ratio (fold of control)); higher = stronger bilayer-modifying effect (equilibrium shifted toward conducting dimers), active = 1.5 or more
# Conditions: 10 µM; lipid concentration 50 µM; temperature: 25 °C
# Procedure: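 Stopped-flow fluorescence quench assay: ANTS-loaded DC22:1PC large unilamellar vesicles doped with gramicidin D (1:2000), 50 µM lipid, equilibrated 10 min with 10 µM drug (0.1% DMSO), mixed with Tl+ quench buffer at 25°C. Initial quench rate (Tl+ influx) was fitted with a modified stretched exponential and normalised to the no-drug control rate (NormRate); duplicates from two independent LUV preparations (triplicates for 7 drugs).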
row,Compound,initial Tl+ fluorescence quench rate
1,O=C(NC1CCCCC1)N1CCN(Cc2ccc3c(c2)OCO3)CC1,1.13 (inactive)
2,Cc1ccc2nc(C)c(-c3ccn(Cc4ccccc4)n3)n2c1,1.28 (inactive)
3,c1coc(CNc2nc(N3CCCCC3)nc3ccccc23)c1,1.02 (inactive)
4,Cc1nn2c(=O)c3c([nH]c2c1-c1ccc(Cl)cc1)CCCC3,1.13 (inactive)
5,COC(=O)C1=C(C)NC(C)=C(C(=O)OC(C)C)[C@@H]1c1cccc2nonc12,1.33 (inactive)
6,O=C(Nc1ccnc(-c2cccnc2)n1)c1cc(C(F)(F)F)cc(C(F)(F)F)c1,1.2 (inactive)
7,Cc1ccccc1CN1CCC(O)(c2ccc(Cl)c(C(F)(F)F)c2)CC1,1.14 (inactive)
8,C[C@@H](Oc1ccccc1)C(=O)Nc1nc(-c2ccccn2)cs1,1.29 (inactive)
9,NS(=O)(=O)c1cncc(-c2ccc3nccc(-c4cn[nH]c4)c3n2)c1,1.18 (inactive)
10,CN1CCN(S(=O)(=O)c2ccc(-c3ccc4c(Nc5ccc6nn[nH]c6c5)ccnc4c3)cc2)CC1,1.28 (inactive)
11,Cc1ccc(Oc2ccc(NC(=O)CNc3ccccc3N3CCCC3=O)cc2)cc1,4.66 (active)
12,Cc1cc(Nc2ccc(C(F)(F)F)cc2)n2ccnc2n1,1.05 (inactive)
13,CN(C(=O)c1cc2c(-c3cncnc3)cccc2[nH]1)c1ccccc1,1.12 (inactive)
14,CC(C)(C)[C@H]1CC[C@H](CC2=C(O)C(=O)c3ccccc3C2=O)CC1,1.31 (inactive)
15,N#Cc1ccc(-c2ccc(OCC(N)=O)cc2)cc1,1.06 (inactive)
16,CN1CCN(c2nccc3[nH]c(-c4cccc(F)c4)cc23)CC1,1.1 (inactive)
17,[H]/N=C(\N)c1ccc(OCCCCCOc2ccc(/C(N)=N\[H])cc2)cc1,1.02 (inactive)
18,O=C(c1ccc(F)cc1)N(CCNc1ccccc1)c1ccccc1,1.36 (inactive)
19,Nc1ncnc2c1ncn2[C@@H]1O[C@H](COS(=O)(=O)NC(=O)c2ccccc2O)[C@@H](O)[C@H]1O,1.02 (inactive)
20,COc1ccccc1CNC(=O)c1cc(C2CC2)nc2c1cnn2C(C)C,1.62 (active)

row,Compound,initial Tl+ fluorescence quench rate
1,O[C@@H](c1cc(C(F)(F)F)nc2c(C(F)(F)F)cccc12)[C@H]1CCCCN1,2.24 (active)
2,CS(=O)(=O)N1CCC(CCn2nc(Cc3cccc4ccccc34)c3c(N)ncnc32)CC1,1.95 (active)
3,CC[C@H](CO)NCCN[C@H](CC)CO,1.02 (inactive)
4,CCC(=O)Nc1ccccc1C(=O)Nc1ccccn1,1.12 (inactive)
5,COc1ccc([C@H]2CC(c3cccs3)=NN2C(=O)c2ccco2)cc1OC,1.86 (active)
6,O=C(Nc1ccc(N2CCNCC2)cc1)c1ccn2ncc(-c3cccc(Cl)c3)c2n1,2.57 (active)
7,C[C@H]1COc2c(N3CCN(C)CC3)c(F)cc3c(=O)c(C(=O)O)cn1c23,1.04 (inactive)
8,Cc1cc(Cl)ccc1NC(=O)CCc1ccc(S(=O)(=O)NCC(C)C)cc1,1.42 (inactive)
9,COc1cc(C(F)(F)F)nc2ccc(C)c(N)c12,1.03 (inactive)
10,Cc1nc(-c2ccccn2)nc(N(C)CCc2ccccc2)c1Cl,2.23 (active)
11,c1ccc(Oc2ccc(-c3cc(N4CCOCC4)[nH]n3)cc2)cc1,2.4 (active)
12,Cc1ccc2[nH]c([C@H]3CCCNC3)c(-c3ccncc3)c2c1,1.42 (inactive)
13,CCOC(=O)c1cc(-c2csc(Nc3c(C)cc(C)cc3C)n2)on1,1.15 (inactive)
14,Cc1ccc(NC(=O)C[C@@H]2COc3ccccc3O2)cc1Cl,2.24 (active)
15,CC(C)[C@H](C(=O)Nc1ccc(S(=O)(=O)N(C)C)cc1)c1ccc(Cl)cc1,4.3 (active)
16,C[C@]1(O)C[C@@H](c2nc(-c3ccc4ccc(-c5ccccc5)nc4c3)c3c(N)nccn32)C1,1.59 (active)
17,CCc1nc2ccc(Cl)cn2c1C(=O)NCc1ccc(N2CCC(c3ccc(OC(F)(F)F)cc3)CC2)cc1,1.09 (inactive)
18,O=S(=O)(c1ccc(Cl)cc1)N1CCN(C(=S)NCc2ccco2)CC1,1.54 (active)
19,CN(C)c1cc(NC(=O)Nc2ccccc2)c2ccccc2n1,1.74 (active)
20,O=C(C1CCN(c2nnc(-n3cccc3)s2)CC1)N1CCC(Cc2ccccc2)CC1,1.24 (inactive)
